In PubChem BioAssay:
Where “and” joins values, the source holds several entries; their conditions need not be identical. Identical values can stand only once. Calls of active or inactive are those of the source. Cut-off read from the data, not from the text of the source, unless noted: active = inhibition above about 80%; inactive = the rest.

Tests used:
[1] = biological target: NAD(+) hydrolase SARM1 (Homo sapiens) (UniProt Q6SZW1); assay: blocking NAD cleavage by SARM1 SAM-TIR – cell lysate, NAD-Glo luminescence (AID 1508614;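 active = compound whose remaining NAD level is above about 45 nM, limit read from the data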;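 note: higher remaining NAD means stronger inhibition of SARM1 NADase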); settings: SAM-TIR HEK293T lysate NADase, at 1 µM, stronger effect = higher value
[2] = biological target: Mitogen-activated protein kinase 7 (Homo sapiens) (UniProt Q13164); assay: Gal4-ERK5 driven luciferase induction – cell-based, HTS, primary screen (AID 1508626;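 active = luciferase signal above three times the same-plate solvent-only control wells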;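 note: luciferase driven by Gal4-ERK5 fusion binding five Gal4 sites before minimal TATA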); settings: HeLa Gal4-ERK5 transactivation, 18 h, at 5 µM, stronger effect = higher value
[3] = galactose survival enhancers in mitochondrial complex I cybrids – cell-based, galactose medium, ATP luminescence, primary screen (AID 1645843;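 active = z-score of at least 1.8 in each of two replicates, scored against plate mean and spread of sample wells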;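 note: positive z means more ATP and so rescue of galactose-driven cybrid death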); settings: complex I mutant cybrid cells, 72 h, stronger effect = higher value
[4] = growth inhibition, single agent or in combination, cell-based, chromothripsis tumors, cisplatin or BGB combos (AID 1671449); settings: LFS_MB_P medulloblastoma cells;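 note: cells exposed for 96 hours; 0% = vehicle DMSO and 100% = killing by high DMSO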
[5] = growth inhibition, single agent and combos, cell-based, chromothripsis tumors, cisplatin or BGB combos (AID 1671450); settings: HDN33 neuroblastoma cells, stronger effect = higher value;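 note: cells exposed to compound for four days; 0% = vehicle DMSO and 100% = cell killing by high DMSO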
[6] = growth inhibition, single agents and combos, ICB984, cell-based, cisplatin or BGB combos, synergistic combos for chromothripsis tumors (AID 1671451; call rule not given here;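 note: cells exposed for 96 hours before readout; 0% = vehicle DMSO and 100% = killing by high DMSO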); settings: ICB984 medulloblastoma cells, drug combinations, stronger effect = higher value
[7] = growth inhibition, single agents and combos, LFS_MB_1R, cell-based, cisplatin or BGB combos, synergistic combos for chromothripsis tumors (AID 1671452); settings: LFS_MB_1R medulloblastoma cells, stronger effect = higher value;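 note: cells exposed for 96 hours before readout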
[8] = growth inhibition, single agents and combos, HTB85, cell-based, BGB or cisplatin IC20 combos, synergistic combos for chromothripsis tumors (AID 1671453); settings: HTB85 osteosarcoma cells, drug combinations, stronger effect = higher value;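 note: cells exposed for 96 hours before readout; 0% = vehicle DMSO and 100% = high DMSO killing control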
[9] = growth inhibition, single agents and combos, CRL2098, cell-based, BGB or cisplatin IC20 combos, synergistic combos for chromothripsis tumors (AID 1671454); settings: CRL2098 osteosarcoma cells, drug combinations, stronger effect = higher value;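 note: cells exposed for 96 h before readout; 0% = vehicle DMSO and 100% = killing by high DMSO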
[10] = growth inhibition, single agents and combos, HD-MB03, cell-based, BGB or cisplatin IC20 combos, synergistic combos for chromothripsis tumors (AID 1671455; in the data active = inhibition above about 83%;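 note: 0% = vehicle DMSO and 100% = high DMSO as cytotoxic control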); settings: HD-MB03 medulloblastoma cells, stronger effect = higher value
[11] = growth inhibition, single agents and combos, UWB1.289, cell-based, BGB or cisplatin combos, synergistic combos for chromothripsis tumors (AID 1671456); settings: UWB1.289 ovarian carcinoma cells, stronger effect = higher value;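 note: cells exposed to compound for four days; 0% = vehicle DMSO and 100% = killing by high DMSO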
[12] = growth inhibition, single agents and combos, LFS_MB_2R, cell-based, cisplatin combos, synergistic combos for chromothripsis tumors (AID 1671457); settings: LFS_MB_2R medulloblastoma cells, stronger effect = higher value;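 note: cells exposed to compound for four days before readout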
[13] = growth inhibition, MDA-MB-436, cell-based, BGB or cisplatin combos, synergistic combos for chromothripsis tumors (AID 1671458; call rule not given here;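 note: cells exposed for 96 hours; 0% = vehicle DMSO and 100% = killing by high DMSO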); settings: MDA-MB-436 breast carcinoma growth inhibition, drug combinations, stronger effect = higher value
[14] = UWB1.289_BRCA1 ovarian cancer growth, cell-based, BGB or cisplatin combinations (AID 1671459); settings: UWB1.289 BRCA1 ovarian carcinoma, drug combinations, stronger effect = higher value
[15] = drug combination toxicity in non-malignant astrocytes – cell-based, BGB or cisplatin IC20 combos, cytotoxicity control for chromothriptic childhood tumor combination screen (AID 1671460); settings: Human astrocytes, viability inhibition, drug combinations, at 0.5 µM, stronger effect = higher value;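 note: cells exposed to compounds for 96 hours before viability readout; 0% = vehicle and 100% = killing control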
[16] = BT084 cell growth, single and combined drugs, ICGC_MB145, cisplatin and BGB IC40 combos (AID 1671461); settings: BT084 medulloblastoma cells, drug combinations, stronger effect = higher value;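 note: cells exposed to drugs for 96 hours; 0% = vehicle DMSO and 100% = high DMSO full killing control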
[17] = RCMB18 cell growth, single agent and combined, cisplatin and BGB IC40 combos (AID 1671462); settings: RCMB18 medulloblastoma cells, stronger effect = higher value;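 note: cells exposed to compound for four days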
[18] = CRL1545 cell growth, single agent and combined, cisplatin and BGB IC20 combos (AID 1671464); settings: CRL1545 osteosarcoma cells, stronger effect = higher value;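 note: cells exposed to compound for 96 hours before readout; 0% = vehicle DMSO and 100% = high DMSO killing control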
F380Y = assay: BK channel mutant inhibitors and activators – cell-based, U2OS BacMam, thallium flux, beta subunits, selectivity assay, profiling panel (AID 1259406;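 active = thallium flux through the channel raised or lowered by more than 3 SD from vehicle-only wells, actives on both sides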;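 note: initial slope of Thallos dye fluorescence rise after thallium is added; log ratio against the mean of 0.3% DMSO vehicle wells on the same plate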); settings: U2OS BacMam BK variants, at 30 µM
F380Y/beta1 = assay: as above; settings: U2OS BacMam BK variants, at 30 µM
[19] = measured here: combination with BGB IC40, at 0.05 µM
[20] = measured here: with BGB IC20 combination, at 0.5 µM
[21] = measured here: with cisplatin IC20 combination, at 0.5 µM
[22] = measured here: combination with cisplatin, at 0.5 µM
[23] = measured here: combination with cisplatin, at 5 µM

NAD(+) hydrolase SARM1 (Homo sapiens), sequence (Q6SZW1 whole entry, looked up, the tested form may be a part): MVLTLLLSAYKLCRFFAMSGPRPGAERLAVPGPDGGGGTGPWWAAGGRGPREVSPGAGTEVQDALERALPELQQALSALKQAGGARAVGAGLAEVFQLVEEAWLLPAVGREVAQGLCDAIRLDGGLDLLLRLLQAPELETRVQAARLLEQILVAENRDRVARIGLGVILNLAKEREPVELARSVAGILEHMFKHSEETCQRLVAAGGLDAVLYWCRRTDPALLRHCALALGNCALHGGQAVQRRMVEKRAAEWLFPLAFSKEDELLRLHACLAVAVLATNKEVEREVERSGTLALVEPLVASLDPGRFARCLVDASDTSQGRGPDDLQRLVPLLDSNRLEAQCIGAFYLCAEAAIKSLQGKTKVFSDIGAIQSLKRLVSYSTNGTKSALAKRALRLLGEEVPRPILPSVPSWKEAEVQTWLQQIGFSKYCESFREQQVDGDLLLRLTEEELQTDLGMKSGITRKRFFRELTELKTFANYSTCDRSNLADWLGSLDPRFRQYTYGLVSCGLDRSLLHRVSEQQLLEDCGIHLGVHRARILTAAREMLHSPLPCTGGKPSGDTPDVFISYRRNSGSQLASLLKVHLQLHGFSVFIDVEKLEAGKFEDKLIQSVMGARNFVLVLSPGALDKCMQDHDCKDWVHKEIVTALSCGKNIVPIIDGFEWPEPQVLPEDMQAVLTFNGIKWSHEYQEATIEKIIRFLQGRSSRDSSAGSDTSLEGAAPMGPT
Mitogen-activated protein kinase 7 (Homo sapiens), sequence (Q13164 whole entry, looked up, the tested form may be a part): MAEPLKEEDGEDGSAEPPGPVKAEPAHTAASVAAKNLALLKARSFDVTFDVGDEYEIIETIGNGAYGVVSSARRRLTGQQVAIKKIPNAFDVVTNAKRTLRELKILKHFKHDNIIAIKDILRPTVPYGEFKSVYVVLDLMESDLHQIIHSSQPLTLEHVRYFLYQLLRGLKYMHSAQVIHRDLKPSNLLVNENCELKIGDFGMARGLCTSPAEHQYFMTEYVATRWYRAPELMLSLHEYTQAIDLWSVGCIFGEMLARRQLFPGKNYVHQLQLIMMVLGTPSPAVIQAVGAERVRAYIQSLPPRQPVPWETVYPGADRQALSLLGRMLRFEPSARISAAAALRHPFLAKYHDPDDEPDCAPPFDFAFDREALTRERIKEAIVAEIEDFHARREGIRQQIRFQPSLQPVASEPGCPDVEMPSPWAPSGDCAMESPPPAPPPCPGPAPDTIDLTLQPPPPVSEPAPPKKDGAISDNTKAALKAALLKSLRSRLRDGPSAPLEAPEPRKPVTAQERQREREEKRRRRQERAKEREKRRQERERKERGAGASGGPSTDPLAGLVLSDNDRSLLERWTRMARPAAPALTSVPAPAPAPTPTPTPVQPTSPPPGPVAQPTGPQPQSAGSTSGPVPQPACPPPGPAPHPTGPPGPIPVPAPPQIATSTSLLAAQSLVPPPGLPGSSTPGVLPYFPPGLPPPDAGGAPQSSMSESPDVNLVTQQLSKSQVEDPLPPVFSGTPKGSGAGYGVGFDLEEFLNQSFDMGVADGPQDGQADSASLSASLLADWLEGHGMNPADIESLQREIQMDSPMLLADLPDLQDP

CCN1CCN(c2cc3c(cc2F)c(=O)c(C(=O)O)cn3C2CC2)CC1
remaining NAD [1]: 10 nM (inactive) | luciferase signal [2]: 144 AU (inactive) | z-score [3]: -0.045 (inactive) and 0.1 (inactive) | inhibition ([4]; at 0.5 µM, stronger effect = higher value): -14.6% (inactive) | inhibition ([4]; measured here: combination with BGB IC20, at 0.005 µM): -15.1% | inhibition ([4]; measured here: combination with BGB IC40, at 0.005 µM): -16% | inhibition [4, 19]: -15.4% | inhibition ([4]; measured here: combination with cisplatin, at 0.5 µM, stronger effect = higher value): -35.9% | inhibition ([4]; measured here: combination with cisplatin, at 5 µM, stronger effect = higher value): -7.57% | inhibition ([5]; BGB combo, at 5 µM): -5.32% | inhibition ([5]; at 0.5 µM): -11.2% (inactive) | inhibition ([5]; cisplatin combo, at 5 µM): 14% | inhibition [5, 20]: -32.1% | inhibition [5, 21]: 1.88% | inhibition ([5]; single agent, at 5 µM): -10.9% | inhibition ([6]; BGB IC20 combo, at 0.005 µM): -8.19% | inhibition ([6]; BGB IC40 combo, at 0.005 µM): -15.5% | inhibition ([6]; BGB IC40 combo, at 0.05 µM): -15.7% | inhibition ([6]; at 0.5 µM): -30.1% (inactive) | inhibition ([6]; cisplatin combo, at 0.05 µM): -18.9% | inhibition ([6]; cisplatin combo, at 0.5 µM): -33.6% | inhibition ([6]; cisplatin combo, at 5 µM): 5.13% | inhibition ([6]; measured here: 5 uM single agent, at 5 µM): -24% | inhibition ([7]; at 0.5 µM): -17.4% (inactive) | inhibition [7, 19]: -29.3% | inhibition [7, 22]: -5.5% | inhibition [7, 23]: -5.5% | inhibition ([8]; at 0.5 µM): 4.78% (inactive) | inhibition ([8]; measured here: with BGB IC20, at 0.5 µM): -19% | inhibition ([8]; measured here: with BGB IC20, at 5 µM): -4.03% | inhibition ([8]; measured here: with cisplatin IC20, at 0.5 µM): 19.5% | inhibition ([8]; measured here: with cisplatin IC20, at 5 µM): -34% | inhibition ([8]; single agent, at 5 µM): -31.7% | inhibition ([9]; at 0.5 µM): -28.3% (inactive) | inhibition ([9]; measured here: combination with BGB at IC20, at 0.5 µM): -35.5% | inhibition ([9]; measured here: combination with cisplatin at IC20, at 0.5 µM): -26.8% | inhibition ([10]; at 0.5 µM): -4.62% (inactive) | inhibition ([10]; measured here: combo with BGB at IC20, at 0.5 µM): -3.92% | inhibition ([10]; measured here: combo with cisplatin at IC20, at 0.5 µM): -4.26% | inhibition ([11]; at 0.5 µM): -2.08% (inactive) | inhibition ([11]; measured here: inhibition with BGB combination, at 0.05 µM): -31.5% | inhibition ([11]; measured here: inhibition with cisplatin combination, at 0.05 µM): -8.73% | inhibition ([12]; at 0.5 µM): -19.4% (inactive) | inhibition [12, 22]: -28.5% | inhibition [12, 23]: -100% | inhibition ([13]; at 0.5 µM): -32.9% (inactive) | inhibition ([13]; measured here: BGB combination, at 0.5 µM): -15.3% | inhibition ([13]; measured here: BGB combination, at 5 µM): -31.3% | inhibition ([13]; measured here: cisplatin combination, at 0.5 µM): -56.8% | inhibition ([13]; measured here: cisplatin combination, at 5 µM): -40.4% | inhibition ([14]; BGB combination, concentration series, at 5 µM): -7.62% | inhibition ([14]; at 0.5 µM): -4.92% (inactive) | inhibition ([14]; cisplatin combination, concentration series, at 5 µM): -6.59% | inhibition [15]: -1.67% (inactive) | inhibition ([15]; measured here: combo with BGB IC20): -3.12% | inhibition ([15]; measured here: combo with cisplatin IC20): -14.1% | inhibition ([16]; at 0.5 µM): -38.8% (inactive) | inhibition ([16]; cisplatin combination, at 0.5 µM): -21.3% | inhibition ([16]; cisplatin combination, at 5 µM): -23.4% | inhibition ([16]; measured here: BGB IC40 combination 0.05 uM, at 0.05 µM): -13.2% | inhibition ([16]; single agent, at 5 µM): -37.9% | inhibition ([17]; at 0.5 µM): -17.8% (inactive) | inhibition ([17]; cisplatin combo, at 5 µM): -22.9% | inhibition ([17]; measured here: BGB IC40 combination, at 0.05 µM): -24.4% | inhibition [17, 22]: -16% | inhibition ([17]; single agent, at 5 µM): -19.4% | inhibition ([18]; at 0.5 µM): 13.5% (inactive) | inhibition [18, 20]: 6.58% | inhibition [18, 21]: 15.1% | inhibition ([18]; single agent, at 0.05 µM): -0.132% | inhibition ([18]; single agent, at 5 µM): 12.7% | log fold change Tl+ flux (F380Y): -0.0402 (inactive) | log fold change Tl+ flux (F380Y/beta1): 0.00744 (inactive)

Nc1nc(N)nc(-c2cc(Cl)ccc2Cl)n1
remaining NAD [1]: 10 nM (inactive) | z-score [3]: 0.88 (inactive) and -0.09 (inactive) and 0.54 (inactive) | log fold change Tl+ flux (F380Y): 0.00819 (inactive) | log fold change Tl+ flux (F380Y/beta1): 0.00785 (inactive)
